From PubChem BioAssay
The list is not random: actives were taken first. Their share in the collection is about 15%.
Gal4-VP16 FLuc = VP16 counterscreen qHTS for inhibitors of ROR gamma transcriptional activity; Drosophila S2 Gal4-VP16 UAS-luciferase, luminescence, 20 h; Potency, µM (series often up to 53.6 µM), most hits filed as inhibitors; 310,000 tested, 3.5% active; AID 2546, 2010;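 also: Gal4-VP16 expression switched on by copper sulfate through the metallothionein promoter; nearly all actives have a fitted effect of over 50% in size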
ELG1 repair inh = qHTS screen for small molecules that inhibit ELG1-dependent DNA repair in human embryonic kidney (HEK293T) cells expressing luciferase-tagged ELG1; HEK293T ELG1-luciferase reporter, luminescence, 16 h; DNA damage induced by 5-fluorouridine; Potency, µM (top dose mostly 46.1 µM), hits mostly inhibitors; 330,000 tested, 2.3% active; AID 504467, 2011; also: nearly all actives have a fitted effect of over 55% in size
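5-Fluorouridine DNA damage + compound/DMSO, 2,000 cells/well, 16 h, 37 °C/5% CO2. ONE-Glo, 30 min RT, luminescence. Readout = decrease in reporter signal.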
RORgamma inh = qHTS for inhibitors of ROR gamma transcriptional activity | Potency, µM (doses to about 53.6 µM), actives largely listed as inhibitors | Drosophila S2 Gal4-RORgamma UAS-luciferase reporter, 20 h | Nuclear receptor ROR-gamma (Mus musculus), P51450 | 310,000 tested, 5.4% active; also: nearly all actives have a fitted effect of over 60% in size
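Stable Schneider cell line, Gal4 DNA-binding domain fused to ROR gamma, UAS-luciferase. Cmpd 1 hr RT → CuSO4 700 uM final → 20 hr RT → luciferase reagent 10 min → luminescence.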
12-LOX inh = Primary qHTS assay for inhibitors of human arachidonate 12S-lipoxygenase (ALOX12): Round 2. Polyunsaturated fatty acid lipoxygenase ALOX12 (Homo sapiens), P18054. purified 12hLO, xylenol orange hydroperoxide absorbance. Potency, µM (doses to about 108 µM), usual class: inhibitors. 580,000 tested, 1.1% active. AID 1671190, 2021
Target sequence (P18054 whole entry, looked up): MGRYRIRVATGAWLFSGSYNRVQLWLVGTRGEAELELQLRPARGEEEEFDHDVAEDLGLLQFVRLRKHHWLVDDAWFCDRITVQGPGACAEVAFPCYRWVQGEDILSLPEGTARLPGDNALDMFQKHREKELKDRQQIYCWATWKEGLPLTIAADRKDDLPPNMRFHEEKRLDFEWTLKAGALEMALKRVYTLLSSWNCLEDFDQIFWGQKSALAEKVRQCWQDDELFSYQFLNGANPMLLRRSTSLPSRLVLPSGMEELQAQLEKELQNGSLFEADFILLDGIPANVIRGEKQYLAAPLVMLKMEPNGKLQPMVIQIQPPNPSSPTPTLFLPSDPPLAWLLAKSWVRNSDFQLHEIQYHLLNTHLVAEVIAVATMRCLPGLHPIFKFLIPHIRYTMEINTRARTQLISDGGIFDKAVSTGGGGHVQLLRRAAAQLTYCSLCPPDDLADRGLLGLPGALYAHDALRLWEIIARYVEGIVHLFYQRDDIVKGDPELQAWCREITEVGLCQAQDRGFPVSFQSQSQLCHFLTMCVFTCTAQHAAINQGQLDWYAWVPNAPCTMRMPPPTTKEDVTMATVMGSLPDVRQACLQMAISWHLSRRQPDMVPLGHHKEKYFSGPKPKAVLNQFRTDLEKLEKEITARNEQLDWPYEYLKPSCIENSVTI
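Purified human 12hLO (150 nM final) in 25 mM Hepes, 0.01% Triton X-100, pH 7.0 was preincubated 15 min at room temperature with compound. Then 40 uM arachidonic acid was added, 30 min. Hydroperoxide was read by Fe-XO absorbance ratio 573/405 nm.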
DT40 TDP1 no CPT = qHTS for Inhibitors of human tyrosyl-DNA phosphodiesterase 1 (TDP1): qHTS in cells in absence of CPT; DT40 Tdp1-/- hTDP1 cells, no CPT, ATP luminescence, 48 h; Potency, µM (doses to about 46.2 µM), usual class: inhibitors; 420,000 tested, 15% active; also: nearly all actives have a fitted effect of over 55% in size
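No-CPT arm: Tdp1-/-;hTDP1 DT40 cells (400/well) plus compounds, incubated ≥48 hr at 37 °C. Readout CellTiter-Glo luminescence.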
TDP1 cell CPT = qHTS for Inhibitors of human tyrosyl-DNA phosphodiesterase 1 (TDP1): qHTS in cells in presence of CPT. chicken DT40 Tdp1-/-;hTDP1 cells + 20 nM CPT, ATP luminescence, 48 h. Potency, µM (highest dose often 46.2 µM), hits mostly inhibitors. 420,000 tested, 12% active. AID 686979, 2013; also: nearly all actives have a fitted effect of over 55% in size
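Cell growth measured by CellTiter-Glo luminescence after a minimum 48 h, 37 C compound exposure with 20 nM CPT in Tdp1-knockout DT40 cells stably expressing hTDP1, seeded 400/well; qHTS titration format.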
Numbers stand for hits; n = inactive; u = inconclusive; x = not tested or not shown; [ ] = another dose, or the depositor's remark. Calls follow the shape of the dose curve; as a rule, active = well fitted curve in the direction sought with a large enough effect; inconclusive = small, poorly fitted or top-dose-only effect, or another doubt; inactive = no such curve, though single readings can be large; an effect the other way counts as inactive or inconclusive.

SMILES | Gal4-VP16 FLuc | ELG1 repair inh | RORgamma inh | 12-LOX inh | DT40 TDP1 no CPT | TDP1 cell CPT
O=C(c1cccc(S(=O)(=O)N2CCCCCC2)c1)N1CCN(c2ccccc2)CC1 | n | u | n | n | n | u
CC(/C=N/n1c(-c2cc(C)[nH]n2)n[nH]c1=S)=C\c1ccco1 | n | u | n | u | n | n
COc1ccc(-c2ncnc(C(F)(F)F)c2-c2csc(C)n2)c(O)c1 | n | n | n | n | n | n
CN(C)[C@@H]1CN(C(=O)c2ccc(C#N)cc2)CC[C@]1(O)c1ccccc1 | x | x | x | n | x | x
COc1ccccc1NS(=O)(=O)c1cccc(C(=O)N/N=C/c2ccc3c(c2)OCCO3)c1 | n | n | n | n | n | n
CCC(C)(C)n1nnnc1CN(Cc1ccco1)Cc1cc2cc3c(cc2[nH]c1=O)OCO3 | n | u | n | x | 16µM | 21µM
COc1ccc(-c2csc(C(C)(O)c3cccc(OC)c3)n2)cc1 (centres undefined) | x | x | x | u | u | 16µM
CNC(=O)[C@@H]1C[C@@H](n2cc(CNC(=O)Nc3cc(C)ccc3C)nn2)CN1 | x | x | x | n | x | x
O=C(NCCCN1CCN(c2ccc(F)cc2)CC1)c1sc2ncccc2c1-n1cccc1 | x | x | x | n | u | 16µM
O=C(c1ccccc1)c1sc(N2CCCCCC2)nc1-c1ccccc1 | n | u | n | n | 15µM | u
COc1ccc2c(c1)C=C([C@@H]1C[C@H]3CN(c4ccccc4)C(=O)[C@]34CCCN14)CO2 | n | u | n | u | 20.6µM | u
O=C(N/N=C/c1c[nH]c2c1ccc1ccccc12)c1ccc([N+](=O)[O-])cc1 | n | n | n | n | n | n
CCOC(=O)C1=C(CP(=O)(c2ccccc2)c2ccccc2)NC(=O)NC1c1ccc(OC)cc1 (centres undefined) | n | n | n | n | n | n
CCCCC1OC23CCCCC2C(C#N)(C#N)C1(C#N)C(=N)O3 (centres undefined) | n | n | n | n | 6.5µM | 6.5µM
O=C(NNC(=O)C1CCCCC1)c1cc(F)cc(F)c1 | x | x | x | n | x | x
CCN(CC)S(=O)(=O)c1ccc(C)c(NC(=S)N2CCN(C/C=C/c3ccccc3)CC2)c1 | u | 12µM | 13µM | n | 12µM | u
Fc1ccc(CCNC(=S)Nc2ccc(F)c(Cl)c2)cc1 | u | u | 7.08µM | u | u | 18.4µM
CNc1cc2c(Nc3cccc(Br)c3)ncnc2cn1 | 13µM | x | 13µM | n | x | x
COc1cccc2[nH]c3c(N4CCC(C(N)=O)CC4)ncnc3c12 | n | u | n | n | n | n
CC(C)c1ccc2oc(=O)cc(CN3CCN(c4ccc(F)cc4)CC3)c2c1 | n | u | n | n | u | u
CN(C)Cc1nnc(C2CC(NC(=O)c3ccccc3-c3ncn[nH]3)C2)n1C (centres undefined) | x | x | x | n | x | x
O=C(C[C@H]1C/C=C\CC[C@H](Cc2ccc(F)cc2)C(=O)OC[C@@H]2CCCN2C1=O)N[C@H](CO)Cc1ccccc1 | x | n | x | n | u | 26µM
Cc1oc2ccc(O)c(CN3CCN(C)CC3)c2c1C(=O)Nc1cccc(C(F)(F)F)c1 | x | x | x | u | u | 15µM
Fc1ccc(C(c2nnnn2C2CCCC2)N2CCc3ccccc32)cc1 (centres undefined) | n | n | n | n | 23µM | u
CCOCCCNC(=O)c1cc(Sc2ccc(C)cc2)nc2ccccc12 | n | u | n | n | u | n
SMILES | Gal4-VP16 FLuc | ELG1 repair inh | RORgamma inh | 12-LOX inh | DT40 TDP1 no CPT | TDP1 cell CPT
COCCn1c(SCC(=O)Nc2cc(C)on2)nc2c([nH]c3ccccc32)c1=O | x | x | x | n | u | u
COc1ccc(OC)c(CNC(=O)CCn2c(=O)c3cccn3c3ccc(F)cc32)c1 | n | n | n | n | u | u
c1ccc(-c2cn3c4c(sc3n2)CCCC4)cc1 | 6.3µM | u | 3.5µM | n | u | u
COc1ccc(S(=O)(=O)N2CCCC(C(=O)N3CCN(Cc4ccccc4)CC3)C2)cc1Cl (centres undefined) | x | x | x | n | 14.6µM | 20.6µM
CCC(=O)N1c2ccc(S(=O)(=O)CCC(=O)NC3CCCC3)cc2CC1C (centres undefined) | n | n | n | n | n | n
COC(=O)[C@]1(S(=O)(=O)c2ccccc2)CC(=O)N(Cc2ccccc2)[C@@H]1c1ccccc1 | x | x | x | n | x | x
CC(Oc1ccc(C(C)(C)C)cc1)c1ccnc2nc(/N=C/N(C)C)nn12 (centres undefined) | n | n | n | n | u | 15.8µM
COc1ccccc1C1CC(c2ccccc2)=NN1S(=O)(=O)c1ccccc1 (centres undefined) | n | 23µM | n | n | n | u
CCN1C=C(Cc2ccc(F)cc2)C2=C(C1)C(c1ccc(F)cc1)C(C#N)=C(N)O2 (centres undefined) | n | n | n | u | 16µM | u
CN(Cc1ccccc1)C(=O)[C@@H]1Cc2nc[nH]c2CN1C(=O)CCC(=O)O | x | x | x | n | x | x
Cc1cccc(NC(=O)CCN2CCN(Cc3cccc4ccccc34)CC2)c1 | x | x | x | 28µM | x | x
Cc1ccc(NC(=S)NNC(=O)CSc2nnc(-c3ccc(Cl)cc3)n2C2CCCCC2)cc1 | u | n | 11µM | u | u | u
CCN(CC)CCCNC(=O)CSc1nc2nc(C)c(Cc3c(F)cccc3Cl)c(C)n2n1 | x | x | x | n | 6.5µM | u
COc1cc2c(cc1OC)C1=NC(=O)CN1C(SCc1ccc(C)cc1)=N2 | n | u | n | u | 2.59µM | 6.51µM
COc1cc(CN2C[C@@H](CO)O[C@@H](n3cnc4c(NCc5ccncc5)ncnc43)C2)cc(OC)c1OC | x | x | x | n | n | n
Cc1ccsc1/C=N/NC(=O)c1cccnc1 | 13µM | n | u | n | n | n
COc1ccc(Nc2ncnc3ccc(Br)cc23)cc1OC | n | u | n | x | u | 18µM
O=c1c2sc3ccccc3c2n(Cc2ccc(Cl)cc2)c(=O)n1Cc1ccco1 | x | x | x | n | 8.2µM | u
Cc1ccc(-c2cnoc2NC(=O)CSc2nc3c(c(=O)[nH]2)CCCC3)cc1 | x | x | x | n | x | x
CCOc1ccc(S(=O)(=O)N2CCN(C(=O)c3cccn3C)CC2)cc1 | n | n | n | n | 15µM | u
CCCCCn1nc(C(=O)OCC(=O)c2c(N)n(C)c(=O)n(C)c2=O)c2ccccc2c1=O | n | u | n | n | 21µM | u
Cc1cc(Cl)ccc1NC(=O)C1CCCc2ccccc21 (centres undefined) | x | x | x | n | x | x
CCOC(=O)c1c(-c2ccc(F)cc2)csc1NC(=O)c1c(-c2ccccc2)noc1C | u | u | u | n | 20.6µM | u
O=C(CCc1ccccc1)NC(c1cccs1)c1cc(Cl)c2cccnc2c1O (centres undefined) | 0.79µM | u | 0.63µM | n | 4.1µM | 3.7µM
O=C(NNC(=S)Nc1ccccc1)c1cc(-c2cccnc2)nc2ccccc12 | n | n | n | u | n | n
